# PubChem BioAssay AID1159580 (chemical genetic matrix, 2015)
# Where “and” joins values, the source holds several entries; their conditions need not be identical. Equal entries are not always repeated. In all, about 5,500 compounds went through this assay and about 2,000 (36%) were called active. Roughly 18% stayed inconclusive and do not appear here. The list shows a part of the results. A number with no mark means an inactive call. Rule as the data show it: active = normalized growth mostly below about 0.91 (no sharp cut-off); inconclusive = no clear call, values can overlap the other calls; inactive = mostly above about 0.92.
# Assay: chemical genetic growth profiling, strain panel (AID 1159580);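 also: tested at 20 µM; growth read once vehicle control cultures reached saturation at 30 °C; 1 = growth at the plate median or of vehicle wells; lower values mean less growth of the strain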
# Conditions: S. cerevisiae deletion strains, growth OD
structure (smiles),measurement,setting,value
CC1CC[C@@]2(OC1)O[C@H]1CC3C4CC[C@@H]5C[C@@H](O)CC[C@]5(C)C4CC[C@]3(C)[C@H]1[C@@H]2C (stereo partly specified),normalized growth,"locus YAL013W, strain DEP1, hits give low values",1.03
same,normalized growth,"locus YAL021C, strain ccr4, hits give low values",1.05
same,normalized growth,"locus YAL026C, strain drs2, hits give low values",1.02
same,normalized growth,"locus YAL030W, strain snc1, hits give low values",1.03
same,normalized growth,"locus YBL061C, strain skt5, hits give low values",1.02
same,normalized growth,"locus YBR009C, strain hhf1, hits give low values",1.01
same,normalized growth,"locus YBR021W, strain FUR4, hits give low values",1.02
same,normalized growth,"locus YBR023C, strain chs3, hits give low values",1.05
same,normalized growth,"locus YBR171W, strain sec66, hits give low values",1.04
same,normalized growth,"locus YBR229C, strain ROT2, hits give low values",1.01
same,normalized growth,"locus YBR231C, strain swc5, hits give low values",1.02
same,normalized growth,"locus YBR279W, strain paf1, hits give low values",1.02
same,normalized growth,"locus YCL011C, strain gbp2, hits give low values",1.06
same,normalized growth,"locus YCL016C, strain dcc1, hits give low values",1.02
same,normalized growth,"locus YCL029C, strain bik1, hits give low values",1.01
same,normalized growth,"locus YCL061C, strain MRC1, hits give low values",1.02
same,normalized growth,"locus YCL069W, strain vba3, hits give low values",1.05
same,normalized growth,"locus YCR088W, strain abp1, hits give low values",1.03
same,normalized growth,"locus YDL005C, strain med2, hits give low values",1.03
same,normalized growth,"locus YDL035C, strain GPR1, hits give low values",1.07
same,normalized growth,"locus YDL040C, strain nat1, hits give low values",1.02
same,normalized growth,"locus YDL074C, strain BRE1, hits give low values",1.11
same,normalized growth,"locus YDL101C, strain DUN1, hits give low values",1.02
same,normalized growth,"locus YDL134C, strain PPH21, hits give low values",1.03
same,normalized growth,"locus YDL185W, strain tfp1, hits give low values",1
same,normalized growth,"locus YDL192W, strain arf1, hits give low values",1.01
same,normalized growth,"locus YDR001C, strain nth1, hits give low values",1.05
same,normalized growth,"locus YDR069C, strain doa4, hits give low values",1.06
same,normalized growth,"locus YDR101C, strain arx1, hits give low values",1.01
same,normalized growth,"locus YDR137W, strain rgp1, hits give low values",0.984
same,normalized growth,"locus YDR150W, strain NUM1, hits give low values",1.03
same,normalized growth,"locus YDR159W, strain sac3, hits give low values",1.01
same,normalized growth,"locus YDR162C, strain NBP2, hits give low values",1.04
same,normalized growth,"locus YDR195W, strain ref2",1.17 [resistant] (active)
same,normalized growth,"locus YDR297W, strain sur2, hits give low values",1.02
same,normalized growth,"locus YDR318W, strain mcm21, hits give low values",1.01
same,normalized growth,"locus YDR334W, strain swr1, hits give low values",1.05
same,normalized growth,"locus YDR335W, strain msn5, hits give low values",1.06
same,normalized growth,"locus YDR388W, hits give low values",1.02
same,normalized growth,"locus YDR392W, strain spt3, hits give low values",1.03
same,normalized growth,"locus YDR502C, strain sam2, hits give low values",0.997
same,normalized growth,"locus YEL003W, strain gim4, hits give low values",1.08
same,normalized growth,"locus YEL037C, strain rad23, hits give low values",1.2 [resistant] (active)
same,normalized growth,"locus YEL061C, strain CIN8 (second series), hits give low values",1.08
same,normalized growth,"locus YER015W, strain faa2, hits give low values",1.03
same,normalized growth,"locus YER016W, strain bim1, hits give low values",1.02
same,normalized growth,"locus YER110C, hits give low values",0.997
same,normalized growth,"locus YER111C, strain swi4, hits give low values",1.28 [resistant] (active)
same,normalized growth,"locus YER155C, strain BEM2 (second series), hits give low values",1.09
same,normalized growth,"locus YER155C, strain BEM2, hits give low values",1
same,normalized growth,"locus YER167W, strain BCK2, hits give low values",1.02
same,normalized growth,"locus YFR010W, strain ubp6, hits give low values",1.06
same,normalized growth,"locus YGL078C, strain dbp3, hits give low values",1.02
same,normalized growth,"locus YGL086W, strain mad1, hits give low values",1
same,normalized growth,"locus YGL167C, strain pmr1, hits give low values",1.02
same,normalized growth,"locus YGL173C, strain kem1, hits give low values",1.02
same,normalized growth,"locus YGL227W, strain vid30, hits give low values",1.03
same,normalized growth,"locus YGL240W, strain doc1, hits give low values",1.02
same,normalized growth,"locus YGL248W, strain PDE1, hits give low values",1.06
same,normalized growth,"locus YGL253W, strain hxk2, hits give low values",1.07
same,normalized growth,"locus YGR135W, strain pre9, hits give low values",1.01
same,normalized growth,"locus YGR252W, strain gcn5, hits give low values",1.05
same,normalized growth,"locus YHR013C, strain ard1, hits give low values",1.04
same,normalized growth,"locus YHR027C, strain rpn1, hits give low values",1.03
same,normalized growth,"locus YHR030C, strain SLT2, hits give low values",0.965
same,normalized growth,"locus YHR079C, strain IRE1 (second series), hits give low values",0.993
same,normalized growth,"locus YHR079C, strain IRE1, hits give low values",0.97
same,normalized growth,"locus YHR094C, strain hxt1, hits give low values",1.01
same,normalized growth,"locus YHR129C, strain ARP1, hits give low values",1.05
same,normalized growth,"locus YHR142W, strain chs7, hits give low values",1.18 [resistant] (active)
same,normalized growth,"locus YIL066C, strain RNR3, hits give low values",1.03
same,normalized growth,"locus YIL073C, strain SPO22, hits give low values",1.12
same,normalized growth,"locus YIL125W, strain kgd1, hits give low values",0.999
same,normalized growth,"locus YIR030C, strain dcg1, hits give low values",1
same,normalized growth,"locus YJL092W, strain hpr5, hits give low values",1.02
same,normalized growth,"locus YJL095W, strain BCK1 (second series), hits give low values",1.01
same,normalized growth,"locus YJL095W, strain BCK1, hits give low values",1.06 and 0.993
same,normalized growth,"locus YJL115W, strain asf1, hits give low values",1.03
same,normalized growth,"locus YJL134W, strain LCB3, hits give low values",1.02
same,normalized growth,"locus YJL154C, strain vps35, hits give low values",1.11 [resistant] (active)
same,normalized growth,"locus YJL164C, strain tpk1, hits give low values",1.02
same,normalized growth,"locus YJL166W, strain qcr8, hits give low values",1.02
same,normalized growth,"locus YJL168C, strain set2, hits give low values",0.988
same,normalized growth,"locus YJL187C, strain SWE1 (second series), hits give low values",1.04
same,normalized growth,"locus YJL187C, strain SWE1, hits give low values",1.01
same,normalized growth,"locus YJR043C, strain POL32, hits give low values",1.05
